Test results from ChEMBL document CHEMBL4513216, “Probing the Open Global Health Chemical Diversity Library for Multistage-Active Starting Points for Next-Generation Antimalarials” (ACS Infect Dis, 2020).
Screen size: about 69,000 compounds; about 8,600 (12%) showed an effect of 50% or more. What follows is part of a selection rich in strong results, with near analogues and random picks from the rest.

System: Plasmodium berghei
Assay: Screen against P. berghei liver stage (PbLuc), transformed with Luciferase, at 10uM
Type: functional, HepG2
Settings: tested at 10 uM

| SMILES | INHIBITION [%] |
| --- | --- |
| Cn1ncc2c(=O)[nH]c(CN3CCc4ccccc4C3)nc21 | 40 |
| CCC(CC)C(=O)NCc1c(C)nn(C)c1N1CCCN(C)CC1 | 24.6 |
| O=S(=O)(CC1CCCN1S(=O)(=O)C1CC1)c1ccccc1 (stereo not given) | 7.77 |
| COCCN1C(=O)C[C@@H]2[C@H]1CCN2C(=O)c1ccc[nH]1 | -14.4 |
| Cc1ccc(CN2C[C@@H](N(C)C)[C@H]3OCCC[C@H]32)o1 | -37.9 |
| CC(C)CS(=O)(=O)CC(=O)NC1CCCCNC1=O (stereo not given) | -79.1 |
| Cc1ocnc1C(=O)N(C)[C@@H]1CC[C@@H](Oc2ccccc2)[C@@H]1O | 16.2 |
| CCc1nc(C2CCCN2C(=O)c2cnc[nH]2)no1 (stereo not given) | 37.9 |
| Cn1ncc2c1CN(Cc1ccccc1F)CC2COCC1CC1 (stereo not given) | 49.3 |
| Cc1nc(-c2ccc(Cl)cc2)n(CC(=O)NC(C)C)c(=O)c1CCO | 61.4 |
| CNc1ncc(CN(C)Cc2cc(O)c3cc(C)cc(C)c3n2)cn1 | 35.5 |
| CNC(=O)c1cc2c(nc1N(C)C)CCN(C)CC2 | 13.3 |
| O=C(CCc1ccsc1)NCC1CCN(Cc2cccs2)CC1 | 14.6 |
| CCCOCCCNc1nccc(-c2cn(C)nc2C)n1 | -49.8 |
| CN(C)CCN(Cc1ccccn1)Cc1ccnn1C1CCCCO1 (stereo not given) | 18.3 |
| Cc1ccc(N2CCC3(CCN(C(=O)c4ccsc4)C3)CC2)nn1 | 36.4 |
| Cc1cc(=O)n(C)cc1NC(=O)Cc1cc(F)ccc1F | 56.5 |
| O=C(NCCCNC(=O)C1CCC1)NCCn1cccc1 | 54.4 |
| Cc1cccc2c1NC1(CCOCC1)NC2=O | 48 |
| CC(C)NC(=O)c1cccc(NC(=O)CCCc2nc(C(C)C)no2)c1 | -8.87 |
| O=C(NCCn1cccc1)C1CCCOC1 (stereo not given) | 39.8 |
| CCCS(=O)(=O)N1CCC(NC(=O)c2ccc(C)s2)CC1 | -19.3 |
| COCCC(=O)N1CCCC(CCc2ccc(F)c(F)c2)C1 (stereo not given) | 4.97 |
| O=C(CNC(=O)Nc1c(F)cc(F)cc1-c1ccccc1)NC1CC1 | 3.93 |
| Cc1ccc(C(=O)N2CC[C@@H]3[C@H]2CCC(=O)N3CC2CC2)o1 | 37.9 |
| C1CCN(CCOC2CCNC2)CC1 (stereo not given) | 5.42 |
| COc1cc(C)nc(N2CCN(C(=O)CSC)CC2)n1 | -64.85 |

| SMILES | INHIBITION [%] |
| --- | --- |
| CNC(=O)Cn1ccc2ccc(NC(=O)C(C)CSC)cc21 (stereo not given) | 29.6 |
| Cc1ccc(CNC2CCN(CCc3ccncc3)CC2)cc1C | 15.1 |
| c1ccc(NCc2cn3c(n2)CN(Cc2cccs2)CC3)nc1 | 26.5 |
| Cn1ccnc1COc1ccc(CN2CCC(C(N)=O)CC2)cc1 | -14.7 |
| N#Cc1cccc(CS(=O)(=O)NC(Cc2ccccc2)C(N)=O)c1 (stereo not given) | 58.1 |
| CSCC(=O)N1CCN(CC(O)C(C)(C)C)CC1 (stereo not given) | 60.9 |
| Cc1cc(N)nc(C2(C)CCCN2C(=O)Cc2ccc(F)cc2)n1 (stereo not given) | 29.2 |
| CC(C)c1nc(C(=O)N2C[C@@H]3CC[C@H]2CN(C2CCOCC2)C3)cs1 | 44.8 |
| CCCc1noc(-c2cn(CC(=O)N(CC)CC)nn2)n1 | -51.7 |
| CN(C(=O)Cn1nc(-c2ccc(Br)cc2)ccc1=O)C1CCS(=O)(=O)C1 (stereo not given) | -29.2 |
| CCN1CCOC(CNCc2ccccn2)C1 (stereo not given) | 33 |
| CSCC(=O)N1CCCC(n2ccnc2C(C)C)C1 (stereo not given) | 45.4 |
| OCCC1CCN(c2ccnc3ccsc23)C1 (stereo not given) | 5.11 |
| c1cncc(OCCNC2Cc3ccccc3C2)c1 | 39.7 |
| COc1cc(C)ccc1OCC(=O)NS(=O)(=O)c1ccc(Br)s1 | -2.19 |
| CSCc1noc(CNC(=O)C2CCN(C(=O)C3CCCC3)CC2)n1 | -26 |
| Cc1cccc(N2N=C(C(=O)NC(C)Cc3ccco3)CCC2=O)c1 (stereo not given) | 32 |
| Cc1noc(CN(C)C(=O)c2n[nH]c(N)c2-c2ccccc2)n1 | 1.98 |
| Cc1cc(C)c(-n2cc(CCO)cn2)cc1C | -50.3 |
| Cc1nc(C)n(CC2CN(CCOc3ccc(C#N)cc3)CCO2)n1 (stereo not given) | 42 |
| CO[C@H]1CCN(Cc2cccs2)[C@@H]2CN(Cc3ccncc3)C[C@H]12 | 61.3 |
| CCN(Cc1noc(C2CCC2)n1)C(=O)c1cnc2ccccc2c1 | 7.44 |
| N#Cc1ccc(C(=O)N2CC[C@H]3[C@H]2CCN3CC2CC2)cc1 | 27.2 |
| CC(C)c1noc(-c2ccc(NC(=O)NCC(O)C(C)C)cc2)n1 (stereo not given) | -132 |
| CCOc1no[n+]([O-])c1-c1ccccc1 | 36.9 |
| O=C(NCC(O)(c1ccco1)C1CC1)c1ccccc1F (stereo not given) | 9.79 |
| CCc1cc(=O)[nH]c(-c2ccc(NCCC(C)O)nc2)n1 (stereo not given) | 36.9 |

| SMILES | INHIBITION [%] |
| --- | --- |
| CCC(C)N1CCC2(CC1)CN(c1cncnc1)C(=O)CO2 (stereo not given) | 3.25 |
| Cc1cccn2c(=O)cc(CN3CCCC3Cn3cccn3)nc12 (stereo not given) | 65.2 |
| COCCC(=O)N1CCn2cc(CN3CCN(C)CC3)nc2C1 | -17.2 |
| CNc1ncccc1C(=O)N1CCCC2(C1)C(=O)N(C)c1ccccc12 (stereo not given) | -4.35 |
| CN1CCCN(C[C@@H]2CN(C(=O)CC3CCC3)C[C@@H]2CO)CC1 | -6.91 |
| CC(C)CN1CCc2[nH]cnc2C12CCN(C(=O)c1cnn(C)c1)CC2 | 51.8 |
| Cc1csc(Nc2nccnc2C2CCCN2CC(N)=O)n1 (stereo not given) | -13.7 |
| O=C(CCN1C(=O)CCC1=O)Nc1ccc(Cl)cc1 | 67.2 |
| Cn1ccnc1C(=O)N1CCC2(CCN2c2ncccn2)C1 (stereo not given) | 71.3 |
| Cc1cc2c(cc1Cl)C=CC1(CCN(CC(=O)N3CCOCC3)CC1)O2 | 15.1 |
| CC(NC(=O)NCCCO)c1ccc2c(c1)NC(=O)CO2 (stereo not given) | -11.4 |
| Cc1cnn(C2CN(CC(O)COc3ccc(C#N)cc3)C2)c1 (stereo not given) | 72.7 |
| Cc1nc(C2CCNCC2)cc(N2CCOc3ccccc3C2)n1 | -55.1 |
| CN(Cc1ccco1)C[C@H]1OC[C@@H]2CN(c3ncc(F)cn3)CC[C@@H]21 | 58.3 |
| OCCN1CCCCC1c1cc[nH]n1 (stereo not given) | 6.26 |
| COCCN1CCCC2(CCN(Cc3noc(C4CCCC4)n3)C2)C1=O (stereo not given) | 9.56 |
| CCCS(=O)(=O)N1Cc2nccn2CC(CN(C)C)C1 (stereo not given) | -57.5 |
| CCS(=O)(=O)N1C[C@@H](OCc2ccccn2)[C@@H]2OCCC[C@@H]21 | 16.6 |
| Cc1ccc(-n2cc3[nH]c(=O)n(C(C)C)n3c2=O)cc1 | 0.266 |
| Cc1nn(C)c(C)c1C1CCCN1C(=O)Cc1cn2ccsc2n1 (stereo not given) | 21.1 |
| CC(=O)Nc1nc(-c2ccccc2)c[nH]1 | 58.1 |
| OCC1CCCN1c1cc(NCc2ccsc2)ncn1 (stereo not given) | 43.2 |
| CNC(=O)c1cc2c(nc1NCC(C)C)CCN(S(=O)(=O)C1CC1)CC2 | -6.75 |
| CC(C)=CCN1C(=O)[C@@H]2CC[C@H]1CN(c1ncccn1)C2 | 12.7 |
| CCNC(=O)C1CCN(Cc2ccc(C(=O)Nc3cnns3)cc2)C1 (stereo not given) | 12.2 |
| CC(C)(C)CCNc1nccc(-c2c[nH][nH]c2=O)n1 | 57.5 |
| CCN(CC)S(=O)(=O)N(Cc1cccc(C)c1)Cc1ccccn1 | 9.63 |

| SMILES | INHIBITION [%] |
| --- | --- |
| Cc1ccnc(C2CCN(C(=O)c3cnn(C)c3)CC2)n1 | 50.3 |
| COCCc1noc(CN(C)C(=O)C(C)N2CCc3ccccc3C2)n1 (stereo not given) | 2.29 |
| CN(C)CC1(O)CCN(C(=O)Cc2ccc3ccccc3c2)C1 (stereo not given) | -37.7 |
| COc1ccc(N2CCN(CC(O)c3cc(C)ccc3C)CC2)cc1 (stereo not given) | 69.8 |
| CC(C)n1nc(CN2CCCC2=O)c2c1CN(C(=O)c1ccco1)C2 | 39.5 |
| CCN1CCN(Cc2c(C3CCCC3)[nH]c3ncccc23)CC1 | 20.4 |
| Cc1ncc(CN2Cc3ccccc3OC3(CCC(CO)CC3)C2)cn1 (stereo not given) | 47.2 |
| Cc1nc(C(C)C)sc1C(=O)NCCSc1ccccn1 | -71.3 |
| CC1CN(C)c2ccccc2CN1C(=O)NCc1ccon1 (stereo not given) | 4.6 |
| CN(CC(=O)Nc1ccccc1C(=O)NC1CC1)Cc1ccccc1Cl | 8.08 |
| Cc1cccc(N(CC(=O)c2ccccc2)C2=NCCCCC2)c1 | 51.6 |
| Cc1ccsc1C(=O)N1CCC2(CC1)C(=O)N(C)CCN2CC1CC1 | 4.08 |
| Cc1cccc(C(=O)N2CCCn3c(CN4CCCCC4)nnc3C2)c1 | 25.2 |
| O=C(C1CCOCC1)N1C[C@@H]2[C@@H](C1)OCC(=O)N2CC1CC1 | 7.96 |
| Fc1cccc(-c2nnn3c2COC(CNCc2nccs2)C3)c1 (stereo not given) | 50.3 |
| COc1cccc2c1OCC(NCCCOc1cccnc1)C2 (stereo not given) | 14 |
| Cc1ccc2c(c1)SCC(=O)N2CC(=O)N1CCC[C@H]1c1nc(C)no1 | 74 |
| O=C(c1ccccn1)N1C[C@H]2CC[C@@H](C1)N(C(=O)CCC1CCCC1)C2 | -36.6 |
| Cn1ncc2c1NC(=O)CC2c1cc2c(cc1Cl)OCO2 (stereo not given) | 61.2 |
| OCCN1CCCCC1C1OCCO1 (stereo not given) | -45.2 |
| Cc1cc(CN2C[C@@H]3COC[C@@H](C(=O)N4CCCCO4)[C@@H]3C2)no1 | 34.6 |
| O=C(NC1CC1)N1CCc2ccc(=O)n(CCN3CCCC3)c2CC1 | 61.5 |
| Cc1nc(COC(=O)c2cccc3c2OCCO3)no1 | 70.1 |
| Cc1cnn(CC2CCCCN2Cc2nc(C)c3ccccc3n2)c1 (stereo not given) | 36.1 |
